Assay outcomes: PubChem BioAssay, National Center for Advancing Translational Sciences (NCATS)
Sm TGR block = S. mansoni TGR enzyme inhibition; Q962Y6; purified TGR, DTNB reduction, TNB absorbance 405 nm; Potency, µM (doses to about 114 µM), without a hit: at the top dose activity change, negative = inhibition, hits mostly inhibitors; 360,000 tested, 3% active; note: nearly all actives have a fitted effect of over 60% in size
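TGR 20 nM + NADPH 100 uM (dispensed conc.), cpd preinc 15 min RT; start with NADPH (500 uM addition) then DTNB (15 mM addition). Kinetic TNB absorbance, 405 nm filter. Four-parameter Hill fit across titration.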
RE007 growth inh = less growth of the S. pombe RE007 Vpr strain; S. pombe RE007 Vpr strain, BacTiter-Glo ATP luminescence, 24 h; Potency, µM (series often up to 92.2 µM), for the others: top-dose activity change, negative = less growth, actives largely listed as inhibitors; 360,000 tested, 0.21% active; AID 651644; active = well fitted falling curve with a large enough effect; inconclusive = small, poorly fitted or top-dose-only effect; inactive = no such curve, though single readings can be large or run the other way; note: nearly all actives have a fitted effect of over 50% in size
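Fission yeast RE007 carrying one integrated HIV-1 vpr copy, seeded at OD 0.01 in PMG+AL medium with 23 nL pinned compound. Grown 24 h at 30 degrees; viability read by BacTiter-Glo luminescence after 5 min.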
LASV entry inh = inhibitors of Lassa virus binding or cell entry. Lassa virus pseudotype entry inhibition, cell reporter. AID 540256. Potency, µM (series often up to 37.9 µM), for inactives: at the highest dose activity change, negative = inhibition, most hits filed as inhibitors. 300,000 tested, 1.2% active; calls by dose curve; tested in HEK293 cells; note: nearly all actives have a fitted effect of over 50% in size
FMDV inh = foot and mouth disease virus antiviral activity; FMDV antiviral cell-based qHTS; Potency, µM (top dose mostly 57.9 µM), for inactives: at the top dose activity change, negative = inhibition, actives largely listed as inhibitors; 410,000 tested, 1.2% active; calls by dose curve; tested in HEK293T cells; note: read-out not given here; nearly all actives have a fitted effect of over 45% in size
HCV inhibitor = inhibitors of hepatitis C virus infection; Huh7.5.1 HCVcc-Cre infection, luciferase reporter, 44 h; Potency, µM (top dose mostly 41.8 µM), for inactives: top-dose activity change, negative = inhibition, most hits filed as inhibitors; 340,000 tested, 3.4% active
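Infectious HCVcc-Cre (~0.5 moi) was added to cells just after compound, with cells seeded 4 h earlier at 1,000 per well. Luciferase activity after 44 h culture reported infection; substrate was incubated 15 min at room temperature before reading.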
Marburg entry inh = blocks Marburg virus binding to or entry into cells. Marburg virus pseudotyped entry inhibition, cell reporter. Potency, µM (series often up to 37.8 µM), inactives show at the top dose activity change, negative = inhibition, usual class: inhibitors. 300,000 tested, 1.8% active. AID 540276; calls by dose curve; tested in HEK293 cells
Active calls of the source: *; [ ] = another dose, or the depositor's remark. This is a sample that favours compounds with a hit; in the whole collection about 7.2% have one here. Unless noted, calls come from the whole dose curve; as a rule, active = well fitted curve in the direction sought with a large enough effect; inconclusive = small, poorly fitted or top-dose-only effect, or another doubt; inactive = no such curve, though single readings can be large; an effect the other way counts as inactive or inconclusive. % is set by controls: 0 for no effect and ±100 for the full control effect; potency is the fitted concentration of half-maximal effect.

Screening CC1(c2ccccc2)O[C@@H]2C[C@H]3[C@@H]4CCC5=CC(=O)C=C[C@]5(C)[C@@]4(F)[C@@H](O)C[C@]3(C)[C@]2(C(=O)CO)O1 (stereo partly specified) returned Sm TGR block 21%, RE007 growth inh -7%, LASV entry inh inconclusive, FMDV inh inconclusive, HCV inhibitor -8% and Marburg entry inh 10µM*.
For O=C(Nc1ccc2oc(-c3cc(Br)ccc3Cl)nc2c1)c1ccc2ccccc2c1 the results were Sm TGR block -1%, LASV entry inh 1%[46.1 µM] and FMDV inh -11%.
O=C1C=CC(=O)N1CCCCCCN1C(=O)C=CC1=O was read as Sm TGR block -9%, RE007 growth inh 8.9µM*, LASV entry inh inconclusive, FMDV inh 40µM*, HCV inhibitor inconclusive and Marburg entry inh inconclusive.
Screening O=C(O)Cc1sc(-c2ccccc2Cl)nc1-c1ccccc1 returned Sm TGR block -3%, RE007 growth inh -2%, LASV entry inh -20%[46.1 µM], FMDV inh 3%, HCV inhibitor 2% and Marburg entry inh 16%[46.1 µM].
`CCOC(=O)c1c(C=O)c(C)n(Cc2ccccc2)c1C` gave Sm TGR block 0%, RE007 growth inh 3%, LASV entry inh -10%, FMDV inh -11%, HCV inhibitor inconclusive and Marburg entry inh 8%.
C/C(=N\Nc1cc(N2CCCCC2)nc(C)n1)c1ccc(Br)cc1 was read as Sm TGR block 18%, RE007 growth inh inconclusive, FMDV inh inconclusive and HCV inhibitor 11µM*.
For COc1ccc(-c2cc(OC(=O)c3ccc(Cl)cc3)c3c(C)oc(C)c3c(=O)c2)cc1 the results were Sm TGR block 40µM*, LASV entry inh inconclusive, FMDV inh inconclusive and Marburg entry inh -15%[46.1 µM].
For COC(=O)Nc1nc2ccc(Oc3ccc(NC(=O)Nc4cccc(Br)c4)cc3)cc2[nH]1 the results were LASV entry inh 18µM*.
`Cc1cc(C(=O)CSc2nc3ccccc3o2)c(C)n1C1CC1` gave Sm TGR block -5%, RE007 growth inh -6%, LASV entry inh inconclusive, FMDV inh 9%, HCV inhibitor inconclusive and Marburg entry inh inconclusive.
Screening C[C@H](O)CO[C@H]1[C@H]2O[C@H]3[C@H](O)[C@@H](O)[C@@H](O[C@H]4[C@H](O)[C@@H](O)[C@@H](O[C@H]5[C@H](O)[C@@H](O)[C@@H](O[C@H]6[C@H](O)[C@@H](OC[C@H](C)O)[C@@H](O[C@H]7[C@H](O)[C@@H](OC[C@H](C)O)[C@@H](O[C@H]8[C@H](O)[C@@H](O)[C@@H](O[C@@H]([C@@H]1O)[C@@H](CO)O2)O[C@@H]8CO)O[C@@H]7CO)O[C@@H]6CO)O[C@@H]5CO)O[C@@H]4CO)O[C@@H]3CO returned FMDV inh -7%.
`CC(C)c1ccc(NC(=O)Cn2c(=O)n(CCc3ccccc3)c(=O)c3ccccc32)cc1` gave Sm TGR block 3%, LASV entry inh 20%[46.1 µM], FMDV inh -1% and Marburg entry inh 19%[46.1 µM].
CCc1cccc(-n2c(=O)c3cccnc3n2CC(=O)Nc2ccc(OC)c(Cl)c2)c1 was read as Sm TGR block -16%, LASV entry inh 12%[46.1 µM] and FMDV inh -27%.
O=C1C(=O)c2ccccc2C([O-])=C1[n+]1ccccc1 was read as Sm TGR block 9%, RE007 growth inh 7%, FMDV inh 22µM* and HCV inhibitor 6%.
Screening CC(=O)OC1CC2C(C)(C)C(=O)CC[C@]2(C)C2CC[C@]3(C)C(=CC(=O)OC3c3ccoc3)[C@]12C (stereo partly specified) returned FMDV inh -5%.
For C[C@H]1C[C@H]2[C@@H]3CCC4=CC(=O)C=C[C@]4(C)[C@@]3(F)[C@@H](O)C[C@]2(C)[C@@]1(O)C(=O)CO the results were RE007 growth inh 11%[18.4 µM], FMDV inh -15% and HCV inhibitor -2%.
`CCCOc1ccc(N2C(=O)CC(SCc3nc4ccccc4[nH]3)C2=O)cc1` (stereo unspecified) gave Sm TGR block inconclusive, RE007 growth inh 63µM*, LASV entry inh -2%, FMDV inh 2%, HCV inhibitor -5% and Marburg entry inh 6%.
`COc1cc(C(=O)Nc2nc(C)c(Cc3ccc4c(c3)OCO4)s2)cc(OC)c1OC` gave Sm TGR block 7%, RE007 growth inh -22%, LASV entry inh inconclusive, FMDV inh -29%, HCV inhibitor 10µM* and Marburg entry inh -42%.
COc1ccc(C2(C(=O)NCc3ccco3)CCCC2)cc1OC was read as Sm TGR block 45µM*, RE007 growth inh 0%, LASV entry inh 9%, FMDV inh -22%, HCV inhibitor -5% and Marburg entry inh -13%[46.1 µM].
For N#CC1(c2ccccc2)CCC(=NNS(=O)(=O)c2ccccc2)CC1 (stereo unspecified) the results were Sm TGR block 40µM*, RE007 growth inh 19%, FMDV inh 4% and HCV inhibitor 1%.
CCOC(=O)c1c(C)oc2nc(C)nc(NCC3CCN(Cc4cccc(C)c4)CC3)c12 was read as Sm TGR block -2%, LASV entry inh inconclusive and FMDV inh -9%.
Screening C=CCCC[C@@H]1OC(=O)CNC(=O)C([C@@H](C)CC)NC(=O)[C@@H]2CCCN2C(=O)C([C@@H](C)CC)OC(=O)[C@H](Cc2ccccc2)N(C)C(=O)[C@H](C(C)C)NC(=O)C1(C)C (stereo partly specified) returned RE007 growth inh 5% and FMDV inh -19%.
COc1ccccc1OCc1ccc(C(=O)Nc2ccncc2)o1 was read as Sm TGR block 9%, RE007 growth inh -3%, LASV entry inh inconclusive, FMDV inh 14µM*, HCV inhibitor inconclusive and Marburg entry inh inconclusive.
For COC(=O)C1=C(c2ccc3ccccc3c2)C[C@@H]2CC[C@H]1N2C the results were Sm TGR block -27%, RE007 growth inh -1%, FMDV inh 18% and HCV inhibitor 1%.
Cc1cnc(-n2ncc(C(=O)N(C)Cc3cccc4ncccc34)c2C(C)C)nc1-c1ccc(F)cc1 was read as FMDV inh -17%.
For CCOC(=O)C1CCN(/C=C2/C(=O)NC(=O)N(c3cccc(C)c3C)C2=O)CC1 the results were Sm TGR block 8.9µM*, RE007 growth inh -2%, FMDV inh -7% and HCV inhibitor 9%.
Screening O=C(NCCCc1nc2ccccc2n1Cc1ccc(Cl)cc1)C1CCCCC1 returned Sm TGR block -2%, LASV entry inh -9%[46.1 µM], FMDV inh inconclusive and Marburg entry inh inconclusive.
CCCCOC(=O)c1ccc(NC(=O)c2ccc3c(c2)CCN3S(C)(=O)=O)cc1 was read as Sm TGR block 0%, LASV entry inh 4%[46.1 µM], FMDV inh 35µM* and Marburg entry inh inconclusive.
Screening COc1ccc(NC(=O)c2ccc(-c3ccc([N+](=O)[O-])cc3)o2)cc1 returned Sm TGR block inconclusive, RE007 growth inh 4%, LASV entry inh 17%[46.1 µM], FMDV inh -15%, HCV inhibitor -15% and Marburg entry inh inconclusive.
Screening COc1ccc2oc(=O)c(C(=O)Nc3cccc(C(=O)O)c3)cc2c1 returned Sm TGR block -4%, LASV entry inh 4%[46.1 µM], FMDV inh inconclusive and Marburg entry inh 2.8µM*.
